Experimental data reported in PubChem BioAssay AID977606 (Broad Institute, 2014).
About 430 (29%) of roughly 1,500 compounds were called active. The rule behind the calls is not given here. Not all results are given here. Potency and affinity values are given separately.

Test: glucose-independent GLuc insulin release activation – cell-based, INS-1E, Gaussia luciferase, luminescence, cherry-pick, counter-screen for glucose-dependent insulin secretion activators, dose response (AID 977606);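 note: 0% = median of neutral control wells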
Settings: INS-1E Gaussia luciferase insulin secretion, no glucose, 100% = twice neutral-control luminescence; series mostly up to 35 µM; activation: at the top concentration
With `CS(=O)(=O)c1nc(S(=O)(=O)c2ccc(Cl)cc2)c(N2CCCCCC2)s1` the “activation” value was -11.7% (inactive). In the case of `C=CCn1cc(Cl)cc(C(=O)Nc2ccccc2)c1=O`, the “activation” value is reported as -11.1% (inactive). In the case of `c1ccc(-c2nnc3ccc(N4CCC5(CC4)OCCO5)nn23)cc1`, the “activation” value is reported as -12.7% [at 11 µM] (inactive). With `O=C(O)c1ccc(-n2nnnc2SCc2ccccc2Br)cc1` the “activation” value was 3.9% (inactive). In the case of `CCC1OC(C2CC2)CC2=C1C(=O)OC(C)(C)O2` (centres undefined), the “activation” value is reported as 12% (inactive). In the case of `c1ccc(CCN2CCN=C2Nc2ccccc2)cc1`, the “activation” value is reported as 8.32% (inactive). For `O=C(NC1CCCCC1)C(c1ccc(F)cc1)N(Cc1ccccc1)C(=O)CN1C(=O)c2ccccc2S1(=O)=O` (centres undefined), the “activation” value was 19.7% (inactive). For `COc1cc(C(=O)O)ccc1OCc1ccccc1`, the “activation” value was 7.43% (inactive). In the case of `COc1ccc(/C=N/NS(=O)(=O)c2ccccc2)cc1OC`, the “activation” value is reported as -6.16% (inactive). In the case of `O=C(O)c1ccc(-n2nnnc2SCc2cccc(Br)c2)cc1`, the “activation” value is reported as -19% (inactive). With `CCCCNc1cc(Cl)nc(N)n1` the “activation” value was -9.67% (inactive). With `O=C(N/N=C/c1ccncc1)c1cc(-c2ccc(Br)s2)[nH]n1` the “activation” value was 15.7% (inactive). With `CC1=CC(c2ccccc2)n2nc(NC(=O)CCC(=O)O)nc2N1` (centres undefined) the “activation” value was 23.7% (inactive). With `CC(=O)NCCNC(=O)CNC(=O)c1ccc(Cl)cc1` the “activation” value was -4.51% (inactive). With `C=CCn1cnc2scc(-c3ccc(OC)cc3)c2c1=O` the “activation” value was -6.85% (inactive). In the case of `COc1cc2c(cc1OC)/C(=C/C(=O)c1ccc(NC(C)=O)cc1)NCC2`, the “activation” value is reported as -1.92% (inactive). With `COC(=O)c1sc2ccccc2c1NC(=O)c1cccs1` the “activation” value was 5.35% (inactive). In the case of `O=C(Nc1nonc1NC(=O)c1cccs1)c1cccs1`, the “activation” value is reported as 2.51% (inactive). In the case of `CCOc1ncccc1C(=O)Nc1ccc(S(=O)(=O)Nc2nccs2)cc1`, the “activation” value is reported as 10.1% (inactive). For `O=C(O)c1cccc(N/N=C/c2sc(N3CCOCC3)nc2-c2ccccc2)c1`, the “activation” value was 5.36% (inactive). For `Cc1ccc(NC(=O)CC2S/C(=N/N=C/c3c[nH]c4ccccc34)NC2=O)cc1` (centres undefined), the “activation” value was -5.04% (inactive). In the case of `Cc1ccc(CC2S/C(=N/c3ccccn3)NC2=O)cc1` (centres undefined), the “activation” value is reported as 2.79% (inactive). For `CCc1ccc2c(c1)cc(CN(Cc1ccco1)C(C)=O)c1nnnn12`, the “activation” value was -15.1% (inactive). With `N#CCc1nn2c(-c3ccccc3)ccnc2c1C#N` the “activation” value was -3.25% (inactive). With `O=C(OCc1c(-c2ccccc2)ncc2ccccc12)c1cccs1` the “activation” value was 21.3% (inactive). In the case of `O=C(NCc1ccco1)c1ccc2c(=O)n(CCC3=CCCCC3)c(=O)[nH]c2c1`, the “activation” value is reported as -26.6% (inactive). In the case of `Cc1c(CC(=O)O)c(=O)oc2c(C)c(OCc3ccccc3Br)ccc12`, the “activation” value is reported as -2.31% (inactive). In the case of `N#Cc1c(N)n(C2CCCCC2)c2nc3ccccc3nc12`, the “activation” value is reported as 57.7% (inactive). In the case of `COc1ccc(-n2c(O)cnc2Nc2nc(C)cc(C)n2)cc1OC`, the “activation” value is reported as -3.92% (inactive). In the case of `CCn1ccc(C(=O)Nc2ccccc2SC)n1`, the “activation” value is reported as 1.42% (inactive). In the case of `CCOC(=O)Cn1c(=O)n(Cc2ccc(OC)cc2)c(=O)c2cccnc21`, the “activation” value is reported as -7.55% (inactive). In the case of `COc1ccc(CNC(=O)COC(=O)c2cc(C)nc3ccccc23)cc1`, the “activation” value is reported as -10.3% (inactive). In the case of `Cc1ccc(NC(=O)[C@@H](Cc2ccccc2)NC(=O)[C@H]2O[C@@H](n3ccc(=O)[nH]c3=O)[C@H](O)[C@@H]2O)cc1C`, the “activation” value is reported as 23.2% (inactive). For `CNc1nc(N)c(C(=O)C(C)(C)C)s1`, the “activation” value was -4.21% (inactive). With `COCCn1c(=S)[nH]c2sc3c(c2c1=O)CCCC3` the “activation” value was -6.53% [at 11 µM] (inactive). For `COc1ccc(OC)c(C2=Nn3c(nnc3-c3ccncc3)SC2)c1`, the “activation” value was -10.9% (inactive). With `CC(C)Cn1c(=O)n(C)c(=O)c2[nH]cnc21` the “activation” value was -2.64% (inactive). In the case of `O=C(NCC1CCCO1)C1CCC(N2C(=O)c3ccccc3C2=O)CC1` (centres undefined), the “activation” value is reported as -8.16% (inactive). With `CC(C)NC(=O)C1(C)CN(S(C)(=O)=O)CC(=O)N1CCCN1CCOCC1` (centres undefined) the “activation” value was 2.72% (inactive). In the case of `O=C(CC1SC2=NCCN2C1=O)Nc1ccc(Br)cc1` (centres undefined), the “activation” value is reported as -8.59% (inactive). For `O=C(NC1CCCC1)C(C1CC1)n1c(-c2ccccn2)nc2ccccc21` (centres undefined), the “activation” value was -18.3% (inactive). In the case of `COc1ccc(C(O)c2nccc3cc(OC)c(OC)cc23)cc1OC` (centres undefined), the “activation” value is reported as -5.12% (inactive). In the case of `O=C(NN=C1CCCC1)c1cc(-c2ccccc2)n[nH]1`, the “activation” value is reported as -20% (inactive). For `COc1ccc(/C=N/NC(=O)c2cc(-c3ccc4c(c3)OCO4)n[nH]2)cc1OC`, the “activation” value was -16.1% (inactive). With `Cc1cccc(CN2C(=O)CSc3ccc(C(=O)NC4CC4)cc32)c1` the “activation” value was 0.275% (inactive). For `CNc1nc(Sc2ccccc2)cc(C(F)(F)F)n1`, the “activation” value was 129% (inactive). In the case of `CCOC(=O)c1cnc2ccc(Cl)cc2c1Nc1ccc(S(=O)(=O)Nc2ncccn2)cc1`, the “activation” value is reported as -1.89% (inactive). In the case of `CC(=O)c1cccc(Nc2ncnc3ccc(Br)cc23)c1`, the “activation” value is reported as -12.3% (inactive). With `COc1ccc(Cl)cc1C(=O)Nc1cccc(-c2ccc3nncn3n2)c1` the “activation” value was -8.31% (inactive). With `COc1ccc(/C(C)=N/Nc2ccc(C(=O)O)cc2)cc1OC` the “activation” value was 13.4% (inactive). In the case of `Cc1cc(C(=O)Nc2cccc(O)c2)c(C)o1`, the “activation” value is reported as -9.65% (inactive). With `Cc1ccnc(NC(=O)Nc2ccc(Br)cc2Cl)c1` the “activation” value was 4.76% (inactive). For `COc1ccc(CCN(C)C(=O)CCNS(=O)(=O)c2ccccc2C(F)(F)F)cc1OC`, the “activation” value was 0.4% (inactive). For `COc1nc(-c2ccccc2)c2cc(C)ccc2n1`, the “activation” value was 2.68% (inactive). With `NNc1nc(-c2ccccc2)c2ccccc2n1` the “activation” value was -5.34% (inactive). With `NC(=O)c1cc2cc(Cl)ccc2o/c1=N/NC(=O)c1cccs1` the “activation” value was -11.5% (inactive). In the case of `COc1ccc(/C=C2/SC(=O)N(NS(=O)(=O)c3ccccc3)C2=S)cc1OC`, the “activation” value is reported as 8.84% (inactive). For `CCc1nc2ccc(C(=O)N(C)CCCN(C)C)cn2c1N(C=O)CCC(C)C`, the “activation” value was 12.7% (inactive). In the case of `CCCc1cc2c(OC)ccc(O)c2c(=O)n1C`, the “activation” value is reported as 17.8% (inactive). With `CCn1nc(C(=O)Nc2ccc3nc(C)sc3c2)c2ccccc2c1=O` the “activation” value was 4.93% (inactive). In the case of `CC(=O)Nc1ccc(Cl)c(-c2nc3ncccc3o2)c1`, the “activation” value is reported as -0.068% (inactive). For `CNc1cc(-c2ccc(OC)c(OC)c2)ncn1`, the “activation” value was 0.426% (inactive). With `CC(C)c1c(C(=O)N/N=C/c2cccc3ccccc23)nnn1-c1nonc1N` the “activation” value was -18.9% (inactive). With `CC(C)Nc1nc(NC(C)(C)C)nc(Oc2ccc(=O)n(C)n2)n1` the “activation” value was -1.51% (inactive). With `COc1cc2c(cc1OC)-c1cc(Nc3ccc(C)cc3)nc(=O)n1CC2` the “activation” value was -11.2% (inactive). In the case of `COc1ccc(OC)c(N(CC(=O)NN=C2CCN(C)CC2)S(=O)(=O)c2ccccc2)c1`, the “activation” value is reported as 2.12% (inactive). With `CCCCC(=O)Nc1ccc(C(=O)NNC(=O)c2ccc(C)c(Br)c2)cc1` the “activation” value was -4.37% (inactive). For `COc1ccc(/C=N/n2c(-c3n[nH]c4c3CCC4)n[nH]c2=S)cc1OC`, the “activation” value was -11.4% (inactive). In the case of `NC(=O)c1ccsc1NC(=O)COC(=O)CNC(=O)c1ccc(Cl)cc1`, the “activation” value is reported as -1.84% (inactive). For `COc1ccc(C(=O)NCC(=O)OCC(=O)Nc2sccc2C#N)cc1OC`, the “activation” value was -1.08% (inactive). With `Cc1cc2oc(=O)cc(CN3CCOCC3)c2c(C)c1Cl` the “activation” value was -14.3% (inactive). For `c1ccc2c(NCC3CCCO3)nc(N3CCCCC3)nc2c1` (centres undefined), the “activation” value was -9.01% (inactive). In the case of `COc1cc(C2N(C)CCC3(OCCO3)C2(C)C)cc(OC)c1OC` (centres undefined), the “activation” value is reported as -3.95% (inactive). In the case of `CCOc1ccc2oc(C(=O)N(C)CCc3ccc(OC)c(OC)c3)c(C)c2c1`, the “activation” value is reported as 11% (inactive). In the case of `COc1ccc(-c2cc3nc4ccccc4n3c(N)c2C#N)cc1`, the “activation” value is reported as 0.43% (inactive). For `O=C(NCCCNc1ccnc2cc(Cl)ccc12)c1ccccc1F`, the “activation” value was 15.9% (inactive). In the case of `COc1ccc(C(=O)Cc2cc3cccc(OC)c3oc2=O)cc1`, the “activation” value is reported as -13.9% (inactive). In the case of `COc1cccc(NC(=O)CN(C)C(=O)Cn2[nH]c(=O)c3ccccc3c2=O)c1`, the “activation” value is reported as 7.36% (inactive). With `CCn1c(=O)[nH]c(=O)c2c(N)c(C(=O)c3cc(F)ccc3F)sc21` the “activation” value was -0.669% (inactive).
